Measured values taken from PMC5540273 (PLoS ONE, 2017).

Legend:
Details in all cases: concentration: 1 μM, replicates: in singlicate; n = 1
CLK2 = test system: CLK2
CLK3 = test system: CLK3
CLK4 = test system: CLK4
CSF1R-autoinhibited = test system: CSF1R-autoinhibited
CSF1R = test system: CSF1R
CSK = test system: CSK
CSNK1A1L = test system: CSNK1A1L
CSNK1A1 = test system: CSNK1A1
CSNK1D = test system: CSNK1D
CSNK1E = test system: CSNK1E
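Note: KINOMEscan kinase panel screen.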

SMILES | %Inh (CLK2) [%] | %Inh (CLK3) [%] | %Inh (CLK4) [%] | %Inh (CSF1R-autoinhibited) [%] | %Inh (CSF1R) [%] | %Inh (CSK) [%] | %Inh (CSNK1A1L) [%] | %Inh (CSNK1A1) [%] | %Inh (CSNK1D) [%] | %Inh (CSNK1E) [%]
Cl.N#CCc1ccc(Nc2nccc(Nc3ccc(Oc4ccccc4)cc3)n2)cc1 [GW639905] | 9 | 0 | 3 | 7 | 35 | 31 | 0 | 0 | 0 | 8
Nc1ncc(-c2ccc3nccc(-c4ccncc4)c3c2)cc1S(=O)(=O)N1CCCCC1 [GSK1693850] | 67 | 49 | 72 | 0 | 4 | 0 | 0 | 0 | 24 | 54
Cc1ccc(-c2ccc3occ(-c4ccc(S(C)=O)cc4)c3c2)nn1 (stereo not shown) | 0 | 0 | 70 | 13 | 0 | 1 | 0 | 0 | 0 | 0
COc1cc(Nc2nccc(N3CCC(NS(=O)(=O)c4ccc(NC(C)=O)cc4)CC3)n2)cc(OC)c1OC [GSK1379825] | 0 | 23 | 39 | 7 | 19 | 0 | 3 | 8 | 0 | 21
Nc1ncnc2scc(-c3ccc(NC(=O)Cc4cc(F)ccc4F)cc3)c12.O=C(O)C(F)(F)F [SB-731254-M] | 0 | 14 | 12 | 79 | 100 | 9 | 6 | 15 | 29 | 0
CN(c1ccc2c(c1)nc(NCc1ccccc1)n2C)c1ccnc(Nc2ccc(CS(C)(=O)=O)cc2)n1.Cl [GW811603] | 0 | 43 | 0 | 80 | 100 | 14 | 0 | 36 | 0 | 18
COc1cc(Nc2ccnc3cc(-c4ccncc4)ccc23)cc(OC)c1OC.Cl [GW494610] | 0 | 0 | 29 | 22 | 49 | 79 | 18 | 11 | 46 | 38
N#CC1(c2cccc(C(=O)Nc3cccc(Oc4ccc5nc(NC(=O)C6CC6)sc5n4)c3)c2)CC1 | 4 | 0 | 17 | 87 | 100 | 25 | 0 | 0 | 14 | 0
O=C(Nc1c(F)cccc1F)c1cc(C(=O)c2ccccc2F)c[nH]1 [GSK1326180] | 0 | 2 | 0 | 32 | 1 | 0 | 5 | 16 | 0 | 20
CN(C)c1ncnc2nc[nH]c12 [SKF-31736] | 23 | 0 | 0 | 0 | 6 | 0 | 0 | 0 | 0 | 4
NCCC(NC(=O)c1cc(Br)c(-c2ccnc3[nH]ccc23)s1)c1ccccc1.O=C(O)C(F)(F)F.O=C(O)C(F)(F)F (stereo not shown) [GSK1307810] | 37 | 54 | 46 | 43 | 18 | 0 | 71 | 93.9 | 94.1 | 94.1
Cc1ccc(O)cc1Nc1ccnc2ccc(C(C)(C)C)cc12 [GW856805] | 26 | 0 | 3 | 0 | 32 | 53 | 20 | 40 | 13 | 1
CC(C)c1nc(-c2cccc(NS(=O)(=O)c3c(F)cccc3F)c2)c(-c2ccnc(Nc3ccc(N4CCOCC4)nc3)n2)s1.Cl [GSK1723980] | 0 | 0 | 0 | 0 | 52 | 96.5 | 0 | 95.1 | 0 | 10
Cc1ccc(O)cc1Nc1ccnc2cc(-c3ccc(CN4CCCCC4)o3)ccc12 [GW557777] | 0 | 0 | 0 | 0 | 96.7 | 82 | 44 | 84 | 27 | 34
Cc1cccc(Nc2nc(N[C@H]3CCCC[C@H]3N)ncc2C(N)=O)c1.Cl [GSK986310] | 28 | 27 | 24 | 0 | 78 | 12 | 59 | 46 | 50 | 64
Nc1ncc(-c2cn[nH]c2)c2scc(-c3ccc4c(c3)CCN4C(=O)Cc3ccccc3)c12 [GSK2593067] | 0 | 0 | 55 | 51 | 99.9 | 68 | 9 | 0 | 4 | 32
Cn1cc(-c2ccc3c(c2)CCN3C(=O)Cc2cc(F)cc(C(F)(F)F)c2)c2c(N)ncnc21 [GSK2635225] | 19 | 100 | 18 | 45 | 95.3 | 0 | 1 | 3 | 22 | 100
COC(=O)Nc1nc2ccc(Oc3ccc(CC(=O)Nc4cc(C(F)(F)F)ccc4F)cc3)cc2[nH]1 [GW680903] | 0 | 0 | 3 | 50 | 71 | 0 | 0 | 0 | 0 | 0
Cn1cc(-c2cnc(N)c3c(-c4ccc5c(c4)CCN5C(=O)Cc4ccccc4)csc23)cn1 [GSK2593074] | 19 | 0 | 0 | 39 | 99.9 | 20 | 0 | 21 | 0 | 1

SMILES | %Inh (CLK2) [%] | %Inh (CLK3) [%] | %Inh (CLK4) [%] | %Inh (CSF1R-autoinhibited) [%] | %Inh (CSF1R) [%] | %Inh (CSK) [%] | %Inh (CSNK1A1L) [%] | %Inh (CSNK1A1) [%] | %Inh (CSNK1D) [%] | %Inh (CSNK1E) [%]
COc1cccc2c(-c3ccncc3)c(-c3ccc(F)cc3)nn12 [GW468513] | 0 | 6 | 17 | 24 | 0 | 0 | 50 | 93.6 | 90.7 | 99.8
CC(=O)Nc1cn2nc(Oc3cccc(NC(=O)c4cccc(C(F)(F)F)c4)c3)ccc2n1 | 13 | 54 | 0 | 82 | 100 | 44 | 21 | 12 | 4 | 44
CCNc1nccc(-c2c(-c3ccc(F)cc3)ncn2C2CCN(C)CC2)n1 | 45 | 0 | 13 | 0 | 0 | 25 | 56 | 93 | 98.6 | 99.9
COc1cccc(-c2nc(-c3ccccc3)[nH]c2-c2ccncc2)c1 [SB-610250] | 0 | 27 | 8 | 0 | 2 | 0 | 19 | 47 | 66 | 68
COc1cc(Nc2nccc(N3CCC(NC(=O)Nc4ccc5c(c4)OCO5)C3)n2)cc(OC)c1OC (stereo not shown) [GSK1379766] | 0 | 2 | 0 | 0 | 41 | 0 | 0 | 0 | 0 | 20
O=C(O)C(F)(F)F.O=c1[nH]ccc2nc(N[C@@H]3CCNC3)nc(Nc3cc(Cl)cc(Cl)c3)c12 [GSK2188764] | 95.9 | 34 | 82 | 0 | 69 | 18 | 56 | 94 | 79 | 91.3
COc1cccc(CC(=O)N2CCc3cc(-c4cn(C)c5ncnc(N)c45)ccc32)c1 [GSK2608899] | 0 | 13 | 0 | 0 | 96.9 | 14 | 8 | 0 | 39 | 77
Cc1ccc(C)c(NC(=O)Nc2ccc(C)c(-c3ccc(C(=O)Nc4ccncc4)cc3)c2)c1 [GSK1398473] | 0 | 3 | 0 | 0 | 89 | 0 | 11 | 0 | 0 | 30
CNc1nccc(-c2ccc3c(N)n[nH]c3c2)n1 [GSK2206003] | 84 | 48 | 95.5 | 11 | 6 | 0 | 6 | 0 | 20 | 28
CN(C)CCOc1ccc(-c2cc(-c3ccc(Cl)c(O)c3)c(-c3ccncc3)[nH]2)cc1.Cl.Cl [SB-684387] | 1 | 5 | 3 | 30 | 5 | 7 | 2 | 23 | 77 | 94.6
O=C1NC(=O)C(c2ccccc2Cl)=C1Nc1cccc(Cl)c1 [SB-342409] | 73 | 7 | 28 | 0 | 33 | 0 | 9 | 0 | 16 | 17
Fc1cc(Cl)ccc1Nc1ccnc2cc(-c3ccc(CN4CCSCC4)o3)ccc12 [GW560106] | 0 | 0 | 22 | 52 | 92.3 | 13 | 0 | 0 | 6 | 27
Cc1ccccc1CC(=O)N1CCc2cc(-c3cn(C)c4ncnc(N)c34)ccc21 [GSK2603346] | 0 | 6 | 0 | 0 | 89 | 0 | 22 | 9 | 9 | 84
COC(=O)Nc1nc2ccc(Oc3ccc(NC(=O)Nc4cc(C(F)(F)F)ccc4F)cc3)cc2[nH]1.Cl [GW654607] | 0 | 0 | 48 | 30 | 99.8 | 0 | 0 | 0 | 0 | 13
Fc1cc(Cl)ccc1Nc1ccnc2cc(-c3ccc(CN4CCOCC4)o3)ccc12 [GW560109] | 0 | 0 | 15 | 7 | 94.2 | 33 | 0 | 11 | 19 | 4
CCn1c(-c2nonc2N)nc2c(-c3ccccc3)ncc(OCCCN)c21.O=C(O)C(F)(F)F.O=C(O)C(F)(F)F [GSK260205] | 0 | 5 | 4 | 0 | 2 | 0 | 46 | 69 | 94.2 | 98.7
CC(C)c1nc(-c2ccc(F)c(NS(=O)(=O)c3c(F)cccc3F)c2)c(-c2ccnc(Nc3ccc(N4CCOCC4)nc3)n2)s1 [GSK1804250] | 9 | 6 | 21 | 14 | 94.5 | 97.4 | 19 | 10 | 33 | 36
CS(=O)(=O)c1cccc(CNc2nc(Nc3ccc4c(c3)CCC(=O)N4)ncc2C(F)(F)F)c1 | 22 | 0 | 24 | 0 | 20 | 1 | 0 | 0 | 0 | 0
